Reference: PubChem BioAssay
Inconclusive results are not listed. Activity calls are given as the source filed them. Rule as the data show it, unless noted: active = inhibition above about 30%; inactive = the rest.

Experiments:
[1] = reducers of endogenous Her2 protein level, primary screen, SKBR3 breast tumor cells, AlphaScreen, ATP viability (AID 461;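 active = Her2 level under about 52% in both replicate screens, with viability over 70% of control, limit read from the data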;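 as to Her2 level: lower value means less Her2 protein in the cells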;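 as to viability: percent of carrier control wells set as 100% viability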); settings: 18-24 h, measured here: SKBR3 viability, ATP luminescence, at 10 µM
[2] = molecular target: Receptor tyrosine-protein kinase erbB-2 (Homo sapiens) (UniProt P04626); experiment: as above; settings: 18-24 h, at 10 µM, stronger effect = lower value
[3] = SK-BR-3 cell growth inhibitors, pilot screen, 24 h, human (AID 572;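 active = viability at or below 10% of carrier control in both of two separate runs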;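 also: compound exposure lasted between 18 and 24 h rather than exactly 24 h; 100% = carrier-treated control wells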); settings: SK-BR-3 viability, CellTiter-Glo luminescence, at 10 µM, stronger effect = lower value
[4] = HUVEC growth inhibition – cell-based, human, primary screen (AID 575;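 active = viability at or below 30% in both replicate assays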;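 also: 100% = median of untreated cell wells with 0.1% DMSO on each plate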); settings: HUVEC proliferation, CellTiter-Glo luminescence, 72 h; at 10 µM; stronger effect = lower value
[5] = growth inhibitors of H69AR lung tumor, primary screen, human, duplicate replicates (AID 580;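 active = viability at or under a set limit in both replicates, limit being median viability minus 3 SD, cut at about 48% in these data, passing the limit was not always enough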;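 also: 100% = mean luminescence of untreated wells and 0% = no signal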); settings: H69AR lung tumor cells viability, ATP luminescence, 72 h; at 10 µM; stronger effect = lower value
[6] = reversal of MRP1-mediated doxorubicin resistance, pilot screen, H69AR cells, doxorubicin co-treatment (AID 601;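 active = viability loss from added drug above about 55%, and viability with drug at most 40%, in both replicates, limit read from the data, passing the limit was not always enough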); settings: CellTiter-Glo, 72 h, at 10 µM; for differential viability (reversal): stronger effect = higher value
[7] = 384-well plate pilot, post-Golgi transport modulator project, inhibition of yeast transport mutant growth (AID 636; in the data active = inhibition above about 31%); settings: absorbance 615 nm, about 18 h, stronger effect = higher value
[8] = growth suppression of yeast trafficking mutant, preliminary HTS, modulators of trafficking downstream of Golgi apparatus project, 1536-format plate, OD 615 nm (AID 637); settings: yeast transport mutant growth, absorbance 615 nm, 18 h; stronger effect = higher value
[9] = OD615 S. cerevisiae growth inhibition, permissive medium, pilot counter-assay, permissive growth control for S. cerevisiae lifespan shortening project (AID 705;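 active = growth inhibition above 25% in both replicates, a cutoff set 3 SD above the mean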); settings: OD615, 24 h, at 10 µM, stronger effect = higher value
[10] = Restrictive medium S. cerevisiae growth inhibition, OD615, pilot screen of yeast lifespan reduction project, restrictive growth control (AID 706;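 active = growth inhibition above a set limit, 3 SD over mean compound inhibition, in both replicates, cut at about 43% in these data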;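 also: modified DeaD lifespan yeast strain shifted to restrictive glucose medium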); settings: OD615, 48 h, at 10 µM, stronger effect = higher value
[11] = viability gain of MRP-1-high H69AR cells under doxorubicin, pilot screen, MRP-1 activator project, CellTiter-Glo, duplicate (AID 807;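 active = viability increase at or above a cutoff of the median across tested compounds plus 3 SD, cut at about 8.5% in these data, passing the limit was not always enough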;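 also: compound pretreatment 18-22 h then 72 h combined with doxorubicin; 0% = doxorubicin alone and 100% = vehicle without doxorubicin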); settings: H69AR viability with doxorubicin, CellTiter-Glo luminescence; at 10 µM; stronger effect = higher value
[12] = growth suppression of beta-catenin knockout HCT116, pilot screen, human colon tumor cells (AID 823;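 active = cell viability at or below a set limit in both duplicate runs, the limit being the all-compound median minus 4 SD, cut at about 23% in these data, passing the limit was not always enough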;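 also: 0% = wells killed by 20 µM Hyamine and 100% = untreated DMSO cell wells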); settings: CellTiter-Glo, 60 h, at 10 µM, stronger effect = lower value
[13] = growth suppression of PTEN-deleted HCT116, pilot screen, cell-based, HCT116 clonal line, CellTiter-Glo (AID 824;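 active = viability at or below 27.92% in each of two runs, the all-compound median minus 4 SD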;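 also: 0% = 20 µM Hyamine control and 100% = vehicle cell control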); settings: 60 h, at 10 µM, stronger effect = lower value
[14] = inhibitors of the yeast RAM network, pilot screen, dse1pr::URA3 reporter, 5-FOA selection (AID 869;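 active = inhibition over a set limit, the all-compound mean plus 3 SD, in both replicate runs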;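 also: 0% = DMSO wells with no growth and 100% = 10 µM 1-NA-PP1 with full growth; RAM network block rescues cells from 5-FOA so hits raise OD615 growth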); settings: S. cerevisiae dse1pr::URA3 5-FOA growth, OD615, 2 d; at 10 µM; stronger effect = higher value; strain carries analog-sensitive mutant Cbk1 kinase
[15] = H69AR cells + 2 uM doxorubicin, measured here: viability with 2 uM doxorubicin, stronger effect = lower value
[16] = H69AR cells, compound alone cytotoxicity

Chain of Receptor tyrosine-protein kinase erbB-2 (Homo sapiens) (P04626 whole entry, looked up): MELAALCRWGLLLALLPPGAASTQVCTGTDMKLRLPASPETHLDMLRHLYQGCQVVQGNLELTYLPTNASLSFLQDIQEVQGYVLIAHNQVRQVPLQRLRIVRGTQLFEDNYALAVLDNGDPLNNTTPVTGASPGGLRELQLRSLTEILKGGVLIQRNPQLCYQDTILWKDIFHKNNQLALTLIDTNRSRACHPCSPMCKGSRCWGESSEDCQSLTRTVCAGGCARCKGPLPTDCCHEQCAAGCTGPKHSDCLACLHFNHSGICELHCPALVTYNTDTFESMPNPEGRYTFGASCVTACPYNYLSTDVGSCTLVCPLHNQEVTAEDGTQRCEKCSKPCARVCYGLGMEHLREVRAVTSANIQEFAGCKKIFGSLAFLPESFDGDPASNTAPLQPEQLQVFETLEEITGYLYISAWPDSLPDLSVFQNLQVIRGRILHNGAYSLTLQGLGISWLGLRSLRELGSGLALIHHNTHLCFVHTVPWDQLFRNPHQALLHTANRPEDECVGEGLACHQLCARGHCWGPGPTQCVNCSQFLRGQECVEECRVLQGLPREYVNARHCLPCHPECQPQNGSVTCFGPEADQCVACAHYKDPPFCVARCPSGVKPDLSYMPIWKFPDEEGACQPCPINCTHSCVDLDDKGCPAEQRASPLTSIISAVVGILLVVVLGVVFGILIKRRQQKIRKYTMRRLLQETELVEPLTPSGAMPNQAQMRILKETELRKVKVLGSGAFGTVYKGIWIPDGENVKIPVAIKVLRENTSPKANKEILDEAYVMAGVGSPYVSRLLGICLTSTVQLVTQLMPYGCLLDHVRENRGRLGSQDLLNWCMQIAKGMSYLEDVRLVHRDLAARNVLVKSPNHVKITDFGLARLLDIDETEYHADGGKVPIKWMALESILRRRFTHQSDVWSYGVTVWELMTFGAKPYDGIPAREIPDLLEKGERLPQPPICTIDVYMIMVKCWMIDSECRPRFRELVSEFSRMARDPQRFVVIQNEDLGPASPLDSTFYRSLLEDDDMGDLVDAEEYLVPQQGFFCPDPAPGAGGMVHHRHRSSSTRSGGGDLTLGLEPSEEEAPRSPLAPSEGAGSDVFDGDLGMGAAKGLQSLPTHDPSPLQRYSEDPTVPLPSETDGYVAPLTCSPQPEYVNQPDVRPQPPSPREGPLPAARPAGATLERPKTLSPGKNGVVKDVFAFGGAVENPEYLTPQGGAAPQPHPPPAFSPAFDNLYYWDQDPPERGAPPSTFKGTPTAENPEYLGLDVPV

Compound	viability [1] [%]	Her2 level [2]	viability [3]	viability [4]	viability [5]	differential viability (reversal) ([6]; H69AR cells + 2 uM doxorubicin)	viability [6, 15] [%]	viability [6, 16] [%]	inhibition [7]	inhibition [8]	growth inhibition [9]	growth inhibition [10]	viability increase [11]	viability [12]	viability [13]	inhibition [14]
O=C(CNS(=O)(=O)c1ccccc1)NCc1ccccn1	84	76.5% (inactive)	84% (inactive)	96.2% (inactive)	102% (inactive)	8.75% (inactive)	93.2	102	-2.27% (inactive)	1.45% (inactive)	–	–	–	–	–	–
Cn1c(=O)c(C(=S)NC(=O)C2CC2)c(N)n(Cc2ccccc2)c1=O	70.5	74.5% (inactive)	70.5% (inactive)	59.9% (inactive)	78.1% (inactive)	-6.6% (inactive)	84.7	78.1	-1.05% (inactive)	-3.65% (inactive)	–	–	–	–	–	–
Cc1nc2sc3c(c2c(=O)o1)CCC3	110	80.5% (inactive)	110% (inactive)	84.3% (inactive)	88.1% (inactive)	-14.3% (inactive)	102	88.1	-3.42% (inactive)	6.89% (inactive)	–	–	–	–	–	–
N#Cc1cnn(Cc2ccc(Cl)cc2)c1N	92	97.5% (inactive)	92% (inactive)	92.7% (inactive)	95.4% (inactive)	10.4% (inactive)	84.9	95.4	-7.03% (inactive)	-7.21% (inactive)	–	–	–	–	–	–
O=C(CC(Cc1ccccc1)C(=O)O)NCCc1ccc2c(c1)OCO2 (stereo unspecified)	90.5	122% (inactive)	90.5% (inactive)	92% (inactive)	100% (inactive)	19.3% (inactive)	80.8	100	-3.82% (inactive)	-7.17% (inactive)	–	–	–	–	–	–
C/C(CC(O)(/C=N/O)c1ccccc1)=N\O (stereo unspecified)	86	91.5% (inactive)	86% (inactive)	107% (inactive)	94% (inactive)	2.94% (inactive)	91.1	94	-0.26% (inactive)	3.77% (inactive)	–	–	–	–	–	–
COCc1nnc(NC(=O)c2ccc(NC(C)=O)cc2)s1	100	102% (inactive)	100% (inactive)	86.4% (inactive)	105% (inactive)	14.8% (inactive)	90.2	105	0.13% (inactive)	-9.19% (inactive)	–	–	–	–	–	–
Cc1cccc(C)c1NC(=O)c1cc(S(=O)(=O)N2CCOCC2)ccc1F	88.5	78.5% (inactive)	88.5% (inactive)	102% (inactive)	89.9% (inactive)	0.745% (inactive)	89.2	89.9	-5.53% (inactive)	-9.17% (inactive)	–	–	–	–	–	–
CC(C)OP(=O)(c1ccc(N(C)C)cc1)C(O)c1ccccc1F (stereo unspecified)	128	113% (inactive)	128% (inactive)	103% (inactive)	106% (inactive)	19% (inactive)	87.5	106	-4.93% (inactive)	3.06% (inactive)	–	–	–	–	–	–
Cn1c(SCc2ccccc2)nnc1C1CCCNC1 (stereo unspecified)	112	106% (inactive)	112% (inactive)	103% (inactive)	90.8% (inactive)	-4.07% (inactive)	94.8	90.8	0% (inactive)	0.17% (inactive)	–	–	–	–	–	–
COc1cccc(OC)c1C(=O)N1CCOCC1	100	87.5% (inactive)	100% (inactive)	92.1% (inactive)	100% (inactive)	15% (inactive)	85.1	100	-1.84% (inactive)	-0.81% (inactive)	–	–	–	–	–	–
Cc1ccc2c(c1)c1c3n2CC(=C2C(=O)OC(C)(C)OC2=O)NC3CCC1 (stereo unspecified)	103	73% (inactive)	103% (inactive)	73.1% (inactive)	94.6% (inactive)	9.35% (inactive)	85.3	94.6	-4.67% (inactive)	-4.59% (inactive)	–	–	–	–	–	–
CCN(c1ccc2c(c1)OCO2)S(=O)(=O)c1cc(Br)cc2c1N(C(=O)C1CC1)CC2	131	92.5% (inactive)	131% (inactive)	89.6% (inactive)	73.9% (inactive)	11.9% (inactive)	62	73.9	-10% (inactive)	3.17% (inactive)	-12.3% (inactive)	-14.7% (inactive)	-3.72% (inactive)	72.4% (inactive)	72% (inactive)	3.91% (inactive)
COC(=O)C1C(=O)C2=C(CC1C)NC(=O)CC2c1ccccc1 (stereo unspecified)	102	97% (inactive)	102% (inactive)	91.7% (inactive)	103% (inactive)	15.2% (inactive)	87.9	103	-3.55% (inactive)	5.33% (inactive)	–	–	–	–	–	–
CCN(CC)c1nc2cc(OC)ccc2cc1C#N	104	80.5% (inactive)	104% (inactive)	86.1% (inactive)	68.2% (inactive)	-14.1% (inactive)	82.3	68.2	-2.86% (inactive)	-5.24% (inactive)	–	–	–	–	–	–
